Laboratory results as given in the supplement of paper PMC12669032.

Experiments:
Assay in all cases: growth AUC relative to DMSO control (median of replicates) (fraction); higher = more growth (less inhibition), active = hit call of the paper
Details in all cases: 20 µM; 24 h;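 active = AUC reduced over 20% with Padj below 0.05 in at least 2 of 3 replicates; inactive = otherwise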
Akkermansia muciniphila = test system: Akkermansia muciniphila
Summary of the method: (§1)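 Hourly OD600 readings over 24 h tracked anaerobic gut bacterial monocultures grown at 37 °C in mGAM from OD600 0.05 with 20 µM compound (1% DMSO). After the minimum OD was set to 0, area under the growth curve was normalised to the plate median of solvent-only wells, or to row and column medians on the industrial chemical plate. Values are medians of three biological replicates grown on separate days.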

Bacteroides caccae = test system: Bacteroides caccae
Summary of the method: as §1

Bacteroides clarus = test system: Bacteroides clarus
Summary of the method: as §1

Bacteroides dorei = test system: Bacteroides dorei
Summary of the method: as §1

Bacteroides stercoris = test system: Bacteroides stercoris
Summary of the method: as §1

[1] = test system: Bacteroides thetaiotaomicron
Summary of the method: as §1

Bacteroides uniformis = test system: Bacteroides uniformis
Summary of the method: as §1

[2] = test system: Bifidobacterium longum subsp. longum
Summary of the method: as §1

Clostridium difficile = test system: Clostridium difficile
Summary of the method: as §1

Collinsella aerofaciens = test system: Collinsella aerofaciens
Summary of the method: as §1

Coprococcus comes = test system: Coprococcus comes
Summary of the method: as §1

Escherichia coli ED1a = test system: Escherichia coli ED1a
Summary of the method: as §1

Escherichia coli IAI1 = test system: Escherichia coli IAI1
Summary of the method: as §1

Eubacterium rectale = test system: Eubacterium rectale
Summary of the method: as §1

[3] = test system: Fusobacterium nucleatum subsp. animalis
Summary of the method: as §1

Lactobacillus gasseri = test system: Lactobacillus gasseri
Summary of the method: as §1

Lactobacillus paracasei = test system: Lactobacillus paracasei
Summary of the method: as §1

Odoribacter splanchnicus = test system: Odoribacter splanchnicus
Summary of the method: as §1

[4] = test system: Parabacteroides distasonis
Summary of the method: as §1

Parabacteroides merdae = test system: Parabacteroides merdae
Summary of the method: as §1

Measured: growth AUC

CC1=NNC(=O)N(/N=C/c2cccnc2)C1
inactive: Akkermansia muciniphila 0.995 | Bacteroides caccae 1.01 | Bacteroides clarus 0.98 | Bacteroides dorei 1.04 | Bacteroides stercoris 1.01 | [1] 1.02 | Bacteroides uniformis 1.04 | [2] 0.993 | Clostridium difficile 1.07 | Collinsella aerofaciens 1.1 | Coprococcus comes 1.02 | Escherichia coli ED1a 0.993 | Escherichia coli IAI1 0.991 | Eubacterium rectale 1 | [3] 1.02 | Lactobacillus gasseri 1.01 | Lactobacillus paracasei 0.988 | Odoribacter splanchnicus 1.03 | [4] 1.01 | Parabacteroides merdae 0.996

ClC1=C(Cl)[C@]2(Cl)C3CC=CC3[C@@]1(Cl)C2(Cl)Cl (stereo not given in full)
inactive: Akkermansia muciniphila 0.898 | Bacteroides caccae 1.03 | Bacteroides clarus 0.999 | Bacteroides dorei 0.992 | Bacteroides stercoris 0.973 | [1] 0.981 | Bacteroides uniformis 0.971 | [2] 0.994 | Clostridium difficile 0.997 | Collinsella aerofaciens 0.965 | Coprococcus comes 0.942 | Escherichia coli ED1a 0.99 | Escherichia coli IAI1 1.01 | Eubacterium rectale 0.951 | [3] 0.846 | Lactobacillus gasseri 0.989 | Lactobacillus paracasei 1.03 | Odoribacter splanchnicus 0.987 | [4] 1.04 | Parabacteroides merdae 0.984

Clc1ccc(Cl)c(Cl)c1
inactive: Akkermansia muciniphila 1.04 | Bacteroides caccae 0.88 | Bacteroides clarus 1.04 | Bacteroides dorei 1.01 | Bacteroides stercoris 1.24 | [1] 1.02 | Bacteroides uniformis 0.953 | [2] 0.957 | Clostridium difficile 0.941 | Collinsella aerofaciens 0.969 | Coprococcus comes 0.919 | Escherichia coli ED1a 0.996 | Escherichia coli IAI1 0.974 | Eubacterium rectale 1.1 | [3] 1.11 | Lactobacillus gasseri 0.86 | Lactobacillus paracasei 0.943 | Odoribacter splanchnicus 0.983 | [4] 0.95 | Parabacteroides merdae 1.02

COP(N)(=S)Oc1ccccc1C(=O)OC(C)C (stereo not given)
inactive: Akkermansia muciniphila 1.19 | Bacteroides caccae 1.02 | Bacteroides clarus 0.981 | Bacteroides dorei 0.893 | Bacteroides stercoris 0.979 | [1] 0.998 | Bacteroides uniformis 0.999 | [2] 1.03 | Clostridium difficile 0.993 | Collinsella aerofaciens 0.993 | Coprococcus comes 1.03 | Escherichia coli ED1a 0.969 | Escherichia coli IAI1 0.982 | Eubacterium rectale 1.04 | [3] 0.97 | Lactobacillus gasseri 0.906 | Lactobacillus paracasei 0.944 | Odoribacter splanchnicus 0.898 | [4] 0.877 | Parabacteroides merdae 0.986

CCOCn1c(-c2ccc(Cl)cc2)c(C#N)c(Br)c1C(F)(F)F
inactive: Akkermansia muciniphila 1.07 | Bacteroides caccae 0.902 | Bacteroides clarus 0.956 | Bacteroides dorei 0.945 | Bacteroides stercoris 0.914 | [1] 0.95 | Bacteroides uniformis 0.943 | [2] 1.04 | Clostridium difficile 0.816 | Collinsella aerofaciens 0.926 | Coprococcus comes 1.02 | Escherichia coli ED1a 0.99 | Escherichia coli IAI1 0.99 | Eubacterium rectale 1.03 | [3] 1.05 | Lactobacillus gasseri 0.904 | Lactobacillus paracasei 0.992 | Odoribacter splanchnicus 0.951 | [4] 0.924 | Parabacteroides merdae 0.834

C#CCOS(=O)OC1CCCCC1Oc1ccc(C(C)(C)C)cc1 (mixture of isomers)
inactive: Akkermansia muciniphila 1.08 | Bacteroides caccae 0.98 | Bacteroides clarus 0.976 | Bacteroides dorei 0.984 | Bacteroides stercoris 0.916 | [1] 0.991 | Bacteroides uniformis 0.99 | [2] 0.908 | Clostridium difficile 0.956 | Collinsella aerofaciens 0.975 | Coprococcus comes 1.02 | Escherichia coli ED1a 1.03 | Escherichia coli IAI1 0.968 | Eubacterium rectale 1 | [3] 1.05 | Lactobacillus gasseri 0.928 | Lactobacillus paracasei 0.987 | Odoribacter splanchnicus 0.946 | [4] 0.964 | Parabacteroides merdae 0.933

CC(Cc1ccc(C(C)(C)C)cc1)CN1C[C@@H](C)O[C@@H](C)C1 (stereo not given in full)
inactive: Akkermansia muciniphila 1.04 | Bacteroides caccae 1.03 | Bacteroides clarus 0.974 | Bacteroides dorei 1.01 | Bacteroides stercoris 1.07 | [1] 0.996 | Bacteroides uniformis 1.05 | [2] 0.992 | Clostridium difficile 1.02 | Collinsella aerofaciens 1 | Coprococcus comes 1.03 | Escherichia coli ED1a 1.01 | Escherichia coli IAI1 1.06 | Eubacterium rectale 0.983 | [3] 1.07 | Lactobacillus gasseri 1.06 | Lactobacillus paracasei 1.07 | Odoribacter splanchnicus 1.07 | [4] 0.985 | Parabacteroides merdae 0.999

COCc1c(F)c(F)c(COC(=O)C2C(C=C(C)C)C2(C)C)c(F)c1F (stereo not given)
inactive: Akkermansia muciniphila 0.976 | Bacteroides caccae 0.953 | Bacteroides clarus 0.943 | Bacteroides dorei 0.991 | Bacteroides stercoris 1.17 | [1] 0.98 | Bacteroides uniformis 0.972 | [2] 1.01 | Clostridium difficile 1.02 | Collinsella aerofaciens 1.03 | Coprococcus comes 0.979 | Escherichia coli ED1a 1.01 | Escherichia coli IAI1 1.02 | Eubacterium rectale 0.906 | [3] 1.04 | Lactobacillus gasseri 0.873 | Lactobacillus paracasei 0.978 | Odoribacter splanchnicus 1.05 | [4] 1.03 | Parabacteroides merdae 1.02

COP(=S)(OC)Oc1ccc(SC)c(C)c1
inactive: Akkermansia muciniphila 0.903 | Bacteroides caccae 0.943 | Bacteroides clarus 0.952 | Bacteroides dorei 1 | Bacteroides stercoris 0.995 | [1] 1.03 | Bacteroides uniformis 0.977 | [2] 0.963 | Clostridium difficile 1.03 | Collinsella aerofaciens 0.977 | Coprococcus comes 1.02 | Escherichia coli ED1a 0.997 | Escherichia coli IAI1 0.987 | Eubacterium rectale 0.878 | [3] 1.08 | Lactobacillus gasseri 1.01 | Lactobacillus paracasei 1.02 | Odoribacter splanchnicus 1 | [4] 0.915 | Parabacteroides merdae 0.953
